Assay outcomes (PubChem)
PKM2 act: increases activity of human pyruvate kinase M2; P14618; purified PKM2, Kinase-Glo ATP luminescence, activation; response scale: 0% is enzyme alone, no compound; Potency, µM (doses to about 57.5 µM), inactives show at the highest dose activation, most hits filed as activators; 260,000 compounds, 0.34% hits; AID 1631; also: potency is read from the fitted curve at half-maximal effect; % is scaled to controls: 0 for no effect and ±100 for the full control effect; nearly all actives have a fitted effect of over 55% in size
Target sequence (P14618 whole entry, looked up): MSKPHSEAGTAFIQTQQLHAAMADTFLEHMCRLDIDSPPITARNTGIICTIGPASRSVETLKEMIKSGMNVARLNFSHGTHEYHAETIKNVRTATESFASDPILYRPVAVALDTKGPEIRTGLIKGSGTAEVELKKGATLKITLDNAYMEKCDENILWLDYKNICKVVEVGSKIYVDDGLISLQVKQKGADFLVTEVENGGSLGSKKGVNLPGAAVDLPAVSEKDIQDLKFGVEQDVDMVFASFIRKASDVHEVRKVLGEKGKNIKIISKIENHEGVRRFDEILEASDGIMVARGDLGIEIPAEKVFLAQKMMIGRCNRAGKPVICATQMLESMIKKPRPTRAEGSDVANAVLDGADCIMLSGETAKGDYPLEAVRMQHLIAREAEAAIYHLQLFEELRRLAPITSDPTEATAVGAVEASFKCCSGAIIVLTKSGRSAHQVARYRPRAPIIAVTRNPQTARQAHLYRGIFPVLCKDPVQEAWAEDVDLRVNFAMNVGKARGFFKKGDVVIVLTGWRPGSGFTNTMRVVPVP
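hPK-M2, >95% pure; 0.1 mM ADP / 0.5 mM PEP final; imidazole pH7.2 buffer w/ 7 mM MgCl2, 50 mM KCl; 1 h RT; Kinase-Glo lum. Intermediate enzyme activity for dual inhibitor/activator qHTS.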
Apoferritin bind: binds horse apoferritin like a general anesthetic; apoferritin/1-aminoanthracene competitive binding, fluorescence; Potency, µM (titrated, usually from 77.5 µM), without a hit: at the top dose activity change, negative = displacement, usual class: inhibitors; 350,000 compounds, 0.074% hits; also: potency is read from the fitted curve at half-maximal effect; % is scaled to controls: 0 for no effect and ±100 for the full control effect; nearly all actives have a fitted effect of over 20% in size
Target sequence (P02791 2-175 limits assumed): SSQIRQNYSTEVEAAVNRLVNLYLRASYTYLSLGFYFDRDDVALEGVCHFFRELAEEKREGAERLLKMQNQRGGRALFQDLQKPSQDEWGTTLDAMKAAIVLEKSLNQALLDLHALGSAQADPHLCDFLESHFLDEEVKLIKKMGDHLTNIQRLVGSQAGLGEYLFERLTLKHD
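Horse-spleen apoferritin (10 uM) in 50% saturated 1-aminoanthracene in PBS was incubated 10 min at room temperature with compound. Fluorescence (ex 380, em 535 nm) was normalized to free and bound 1-AMA, with concentration-response fitted by a four-parameter Hill equation.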
Integrin act MD: activates integrin-mediated alleviation for muscular dystrophy; alpha7betagal myoblasts, beta-gal FDG fluorescence, 48 h; AID 624291; 350,000 compounds, 0.064% hits; Potency, µM (doses to about 38.3 µM), for inactives: top-dose activation, usual class: activators;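 also: potency is read from the fitted curve at half-maximal effect; 100% = response of the positive control SU9516; nearly all actives have a fitted effect of over 60% in size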
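alpha7betagal+/- myoblasts (passage 13, 250/well) treated 48 h at 37C with compounds at 1:260 dilution of DMSO stock. Lysed, then beta-galactosidase activity read as FDG fluorescence (ex 480/em 540) after 30 min, with pre-read for autofluorescence.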
IL2 activator: activates IL-2 in a cell-based reporter assay | IL-2 activation reporter assay, cell-based qHTS; stimulated with anti-CD3/CD4/CD28 beads; in transgenic mouse T cells | activation, % (series mostly up to about 46 µM) | 360,000 compounds, 0.065% hits | AID 652025; in the data active = activation above about 50%; inconclusive = mostly about 30% to 49%; also: 0% is about no effect
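Quantitative HTS in unstimulated transgenic mouse T cells, with memory T cells as non-tolerant control and PMA/ionomycin as tolerance-bypass control. Compound pretreatment lasted 60 minutes before 18 h bead stimulation; EGFP/DsRed fluorescence read.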
BRCA1 expr act: activators of BRCA1 expression; 380,000 compounds, 1.1% hits; Potency, µM (top dose mostly 46.1 µM), for the others: at the highest dose activation, actives largely listed as activators; AID 624202; MCF7-BRCA1-FFLuc reporter, luminescence, 48 h; response scale: scaled: vehicle 0%, 10 µM genistein 100%; also: potency is read from the fitted curve at half-maximal effect; nearly all actives have a fitted effect of over 80% in size
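Quantitative HTS in MCF7 cells stably reporting BRCA1 expression via firefly luciferase. Compound treatment lasts 48 h at 37 °C in phenol-red free MEM. Activation is expressed relative to genistein at 10 microM and DMSO.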
Active calls of the source: *; ? = inconclusive; · = no result shown; [ ] = remark or other dose. Compounds with a hit are over-represented: about 1.3% of the library has one in this group of screens. Unless noted, calls follow the shape of the dose curve; as a rule, active = well fitted curve in the direction sought with a large enough effect; inconclusive = small, poorly fitted or top-dose-only effect, or another doubt; inactive = no such curve, though single readings can be large; an effect the other way counts as inactive or inconclusive.

SMILES	PKM2 act	Apoferritin bind	Integrin act MD	IL2 activator	BRCA1 expr act
Cc1ccc(OCCn2nnc3ccccc32)cc1C	-3%	?	-33%	-3	4.5µM*
CCOc1ccc(CNc2cccc(SC)c2)cc1	14µM*	-17%	-17%	-1	-17%
Cc1cccc(-c2cnc3cccnn23)c1	·	·	·	0	?
Cc1csc(SCC(=O)Nc2sccc2C(N)=O)n1	-6%	-9%	22%	0	6.3µM*
O=c1[nH]c2ccccc2n1CCC1CCCCC1	-4%	28µM*	11%	1	64%
O=C(CSc1ccccc1F)Nc1ccc(N2CCOCC2)cc1	·	·	-11%	0	5.6µM*
O=C(/C=C/c1cccc(Oc2ccccc2)c1)N1CCOCC1	-12%	-8%	10%	-3	8.9µM*
Cc1cc(C(=O)COC(=O)c2ccco2)c(C)n1Cc1ccco1	5%	?	-39%	2	70%
Cc1ccc(-c2nnc(-c3cccnc3)o2)cc1	·	-7%	38%	-2	4.5µM*
N#Cc1cccc(S(=O)(=O)N2CCN(c3nc(-c4cccs4)nc4ccccc34)CC2)c1	·	·	·	·	0%
O=C(CCS(=O)(=O)c1ccccc1)Nc1ncc([N+](=O)[O-])s1	10%	-15%	-67%	-1	-84%
O=C(NCCCn1ccnc1)/C(=C/c1cccs1)NC(=O)c1ccco1	-7%	0%	8.9µM*	0	-2%
S=C(NCCc1ccccn1)Nc1ccc(Cl)cc1Cl	2%	-1%	-26%	-1	?
COc1ccc(C(=O)/C=C/c2ccc3c(c2)OCCO3)cc1	-1%	1%	-10%	-4	53%
CCC(=O)N(CC)c1nc(-c2ccc(OC)cc2)cs1	-1%	7%	2%	-3	11µM*
COc1cc2c(NC3CCN(C)CC3)nc(N3CCCN(C)CC3)nc2cc1OCCN(C)CCN(C)C	·	·	·	·	11%
C=CC1CN2CCC1C[C@H]2C(O)c1ccnc2ccc(OC)cc12 (stereo not given in full)	·	-5%	·	·	·
CCOc1cc(/C=C2/C(=O)ON=C2C)ccc1OCc1ccccc1	-7%	-4%	-4%	0	10%
COc1ccc(C)cc1Nc1n[n+](-c2ccccc2)c(-c2ccc(NC(C)=O)cc2)s1	-1%	-15%	7%	-1	-1%
Cc1nn(CCC(=O)N2CCN(S(=O)(=O)c3ccc(Cl)cc3)CC2)c(C)c1C	22µM*	2%	-12%	0	-9%
COC(=O)c1sc2nc(CSc3nc4ccc(C)cc4[nH]3)[nH]c(=O)c2c1C	0%	-19%	17%	?	-53%
N#Cc1ccc(NC(=O)COCc2cc(-c3ccc(F)cc3)on2)cc1	·	0%	·	·	·
CCCCc1ccc(-c2nc(N)n[nH]2)cc1	-5%	?	14%	-2	7.9µM*
CCOc1ccc(-c2cc3nc(C4CCN(C(=O)OC(C)(C)C)CC4)c(C(=O)Nc4cccc(Cl)c4C)cn3n2)cc1	·	-1%	·	·	·
COc1ccc(-c2nnn(Cc3ccccc3)n2)cc1	1%[11.5 µM]	-7%	-22%	0	10µM*
SMILES	PKM2 act	Apoferritin bind	Integrin act MD	IL2 activator	BRCA1 expr act
CCN(CC)c1ccc(/C=C/C2=C3C=CC=CC3NC=C2)cc1 (stereo not given)	·	·	·	·	50%
Cc1ccc(NC(=O)N2CCC(c3ccccc3)C2)cc1C (stereo not given)	-12%	?	1%	-3	2.8µM*
CCOc1ccc(-c2cc3nc(C4CCN(C(=O)OC(C)(C)C)CC4)c(C(=O)Nc4ccc(C)cc4C)cn3n2)cc1	·	-14%	·	·	·
CCCCN(CC)CCCNC(=O)C1CCN(c2nc3ccc(CC)cc3s2)CC1	·	-9%	·	·	·
Cc1cccc(S(=O)(=O)c2cn(Cc3ccccc3)c3cc(N4CCCCC4)c(F)cc3c2=O)c1	·	-14%	·	·	·
COc1ccc(CNC(=O)Cn2cccc2C(=O)c2ccccc2)cc1	·	2%	15%	-3	11µM*
O=c1c(/C=N/Nc2ccccc2)c(Sc2nnnn2-c2ccccc2)nc2ccccn12	6%	-7%	-26%	90*	76%
CC(C)c1cc(C(=O)NC2CCCCC2)no1	0%	-12%	-13%	1	8.9µM*
Cc1cc(=O)oc2cc(OCC(=O)Nc3nnc(CC(C)C)s3)ccc12	-5%	-16%	13%	-1	2%
COc1cccc(NC(=O)Nc2ccc(C)c(Cl)c2)c1	-6%	-3%	16%	-3	7.1µM*
Nc1[nH]ncc1N=Nc1ccc(Cl)cc1	-12%	32µM*	1%	-1	11µM*
CCN(C)c1ccc(/C=C/c2ccnc3ccccc23)cc1	·	·	·	·	67%
CCc1ccc(OCC(=O)NCC(c2ccc(Cl)cc2)N2CCOCC2)cc1 (stereo not given)	·	71%	·	·	·
CCOC(=O)NCc1ccc2[nH]c(C)cc2c1	0%	?	21%	-2	13%
CC1CCN(C(=O)COC(=O)c2ccc3c(c2)OCO3)CC1	-2%	-22%	6%	1	2.5µM*
CC(=O)NC(c1ccc(C)cc1)c1cc([N+](=O)[O-])c2cccnc2c1O (stereo not given)	15%	-8%	-15%	1	-106%
Cc1ccc(OCCCn2c(=O)sc3ccccc32)cc1	0%	1%	7%	0	43%
COc1cccc(NC(=O)c2c(F)cccc2F)c1	·	·	0%	-2	?
Cc1cc(=O)oc2cc(OCC(=O)Nc3nnc(C(C)C)s3)ccc12	-12%	0%	11%	60*	-25%
Cc1ccc(O)c(NC(=O)CCC2CCCCC2)c1	2%	?	10%	1	4µM*
CCCCOc1ccc(C(=O)Nc2cccc(C)n2)cc1	-21%	?	-10%	0	2.8µM*
c1ccc(CSCc2cn3ccsc3n2)cc1	-3%	4%	-14%	1	8.9µM*
COc1ccccc1CNc1ncnc2c1nnn2Cc1ccccc1	20µM*	-21%	11%	-1	-41%
COc1ccc(-c2cn3ccccc3n2)cc1	-61%	-1%	?	2	13%
O=C1CCC[C@@H](C(C(=O)OCc2ccccc2)C(=O)OCc2ccccc2)C1	·	-11%[15.3 µM]	·	·	·
SMILES	PKM2 act	Apoferritin bind	Integrin act MD	IL2 activator	BRCA1 expr act
Cc1cc(OCCn2cnc3ccccc3c2=O)ccc1[N+](=O)[O-]	-1%	-6%	-13%	-2	5%
CN(C)CCNc1ncnc2sc(-c3ccccc3)cc12	·	0%	10µM*	-5	-40%
CCOC(=O)c1cc(S(=O)(=O)Nc2ccc(OC)c(Cl)c2)[nH]n1	·	-1%	·	·	5%
CC(=O)Nc1ccc2nc3ccccc3nc2c1	-2%	528%	30%	-1	5.6µM*
C=C(C)CSc1nncn1/N=C/c1ccc(OC)cc1	5%	13µM*	20%	4	7.9µM*
O=c1c2ccccc2[nH]c(=S)n1Cc1cccnc1	25µM*	?	-16%	-1	1%
FC(F)Sc1ccc(Nc2ncnc3nc[nH]c23)cc1	15%	-10%	-15%	0	3.5µM*
